Source: PubChem BioAssay AID1159580 (chemical genetic matrix, 2015)
The campaign covered roughly 5,500 compounds. About 2,000 (36%) were called active. About 18% were inconclusive and are not listed. Some of the results follow. A number with no mark means an inactive call. Rule as the data show it: active = normalized growth mostly below about 0.91 (no sharp cut-off); inconclusive = no clear call, values can overlap the other calls; inactive = mostly above about 0.92.

Test: chemical genetic growth profiling, strain panel (AID 1159580);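 also: tested at 20 µM; growth read once vehicle control cultures reached saturation at 30 °C; 1 = growth at the plate median or of vehicle wells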
Details: S. cerevisiae deletion strains, growth OD
[1] = locus YAL013W, strain DEP1, stronger effect = lower value
[2] = locus YBR229C, strain ROT2, stronger effect = lower value
[3] = locus YCL061C, strain MRC1, stronger effect = lower value
[4] = locus YDL101C, strain DUN1, stronger effect = lower value
[5] = locus YDR150W, strain NUM1, stronger effect = lower value
[6] = locus YEL061C, strain CIN8, stronger effect = lower value
[7] = locus YGR078C, strain PAC10, stronger effect = lower value
[8] = locus YHR030C, strain SLT2, stronger effect = lower value
[9] = locus YHR087W, strain rtc3, stronger effect = lower value
[10] = locus YJR043C, strain POL32, stronger effect = lower value
[11] = locus YJR075W, strain HOC1, stronger effect = lower value
[12] = locus YLR039C, strain RIC1, stronger effect = lower value
[13] = locus YLR058C, strain SHM2 (second series), stronger effect = lower value
[14] = locus YLR085C, strain ARP6, stronger effect = lower value
[15] = locus YLR262C, strain YPT6, stronger effect = lower value
[16] = locus YML094W, strain GIM5, stronger effect = lower value
[17] = locus YMR219W, strain ESC1, stronger effect = lower value
[18] = locus YMR263W, strain SAP30, stronger effect = lower value
[19] = locus YNL153C, strain GIM3, stronger effect = lower value
[20] = locus YNL298W, strain CLA4 (second series), stronger effect = lower value
[21] = locus YNL322C, strain KRE1, stronger effect = lower value
[22] = locus YNR030W, strain Alg12, stronger effect = lower value
[23] = locus YOL006C, strain TOP1, stronger effect = lower value
[24] = locus YPL055C, strain LGE1, stronger effect = lower value
[25] = locus YPL241C, strain CIN2, stronger effect = lower value
[26] = locus YPR135W, strain CTF4, stronger effect = lower value

O=S(=O)(NCc1ccc2c(c1)OCO2)c1ccc(F)c(Cl)c1
normalized growth [1]: 0.98 | normalized growth [2]: 0.94 | normalized growth [3]: 0.977 | normalized growth [4]: 0.925 | normalized growth [5]: 0.913 | normalized growth [6]: 0.965 | normalized growth [7]: 0.96 | normalized growth [8]: 0.779 | normalized growth [9]: 0.948 | normalized growth [10]: 0.968 | normalized growth [11]: 0.937 | normalized growth [12]: 0.757 (active) | normalized growth [13]: 0.951 | normalized growth [14]: 0.991 | normalized growth [15]: 0.683 (active) | normalized growth [16]: 1 | normalized growth [17]: 0.962 | normalized growth [18]: 0.965 | normalized growth (locus YNL128W, strain TEP1, stronger effect = lower value): 0.957 | normalized growth [19]: 0.971 | normalized growth [20]: 0.943 | normalized growth [21]: 0.967 | normalized growth [22]: 0.954 | normalized growth [23]: 0.843 | normalized growth [24]: 0.995 | normalized growth [25]: 0.998 | normalized growth [26]: 0.784

O=S(=O)(NCC1CC1)c1ccc(F)c(Cl)c1
normalized growth [1]: 1 | normalized growth [2]: 1 | normalized growth [3]: 0.999 | normalized growth [4]: 0.994 | normalized growth (locus YDL134C, strain PPH21, stronger effect = lower value): 1.01 | normalized growth [5]: 0.945 | normalized growth [6]: 1 | normalized growth [7]: 1 | normalized growth [8]: 0.969 | normalized growth [9]: 1.02 | normalized growth [10]: 0.997 | normalized growth [11]: 1.01 | normalized growth [12]: 1.06 | normalized growth [13]: 1 | normalized growth [14]: 1 | normalized growth [15]: 1 | normalized growth [16]: 1.01 | normalized growth [17]: 1 | normalized growth [18]: 1 | normalized growth [19]: 1 | normalized growth [20]: 1.03 | normalized growth [21]: 0.995 | normalized growth [22]: 0.996 | normalized growth [23]: 1.05 | normalized growth [24]: 1.02 | normalized growth [25]: 0.99 | normalized growth [26]: 1.02
